# Among all 16,000 compounds or so, about 4,000 (25%) were called active. Roughly 26% stayed inconclusive and do not appear here. Calls follow the shape of the dose curve; as a rule, active = well fitted curve in the direction sought with a large enough effect; inconclusive = small, poorly fitted or top-dose-only effect, or effect the other way; inactive = no such curve, though single readings can be large or run the other way. These entries were drawn from the full list.
# Target: Cytochrome P450 2C9 (Homo sapiens) (UniProt P11712)
# Assay: Cytochrome panel assay with activity outcomes
# Settings: recombinant CYP, pro-luciferin dealkylation, luminescence, p450-cyp2c9; series mostly up to 57.1 µM; activity, negative = inhibition: at the top concentration
# % is scaled to controls: 0 for no effect and ±100 for the full control effect.
# Chain of Cytochrome P450 2C9 (Homo sapiens) (P11712 whole entry, looked up): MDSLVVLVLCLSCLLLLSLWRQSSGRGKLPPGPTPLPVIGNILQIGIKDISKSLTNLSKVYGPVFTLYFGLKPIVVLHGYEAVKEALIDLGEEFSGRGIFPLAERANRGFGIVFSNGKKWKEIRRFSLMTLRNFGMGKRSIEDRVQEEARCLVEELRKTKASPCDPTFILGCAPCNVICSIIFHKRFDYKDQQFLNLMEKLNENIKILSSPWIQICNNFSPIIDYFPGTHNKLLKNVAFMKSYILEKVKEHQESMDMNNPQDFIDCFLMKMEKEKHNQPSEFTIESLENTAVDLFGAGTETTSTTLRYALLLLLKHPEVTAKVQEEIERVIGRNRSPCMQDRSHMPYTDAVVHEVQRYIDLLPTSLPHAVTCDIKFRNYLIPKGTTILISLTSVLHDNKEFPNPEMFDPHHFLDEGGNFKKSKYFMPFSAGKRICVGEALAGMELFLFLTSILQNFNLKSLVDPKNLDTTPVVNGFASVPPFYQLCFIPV
Structure (SMILES),"activity, negative = inhibition",AC50
Clc1ccccc1-c1nc(-c2ccccc2)n[nH]1,–,28.2 µM (active)
CCCCN(CC)Cc1ccc(CNC(=O)Nc2ccc(OC)cc2OC)o1,-24.1% (inactive),–
Nc1ccn([C@H]2O[C@H](CO)[C@@H]3[O][Sn]([c]4ccccc4)([c]4ccccc4)[O][C@H]32)c(=O)n1,24.8% [at 11.4 µM] (inactive),–
CCC(=O)Nc1c2c(nc3c1CCC3)CCCC2,-14.1% (inactive),–
CCOC(=O)C1(C(=O)O)NC(=O)CC1c1ccccc1 (configuration not stated),-28.6% (inactive),–
CCOC(=O)C[n+]1c(C)sc2ccc(OC)cc21,–,14.1 µM (active)
O=C(c1cc(-c2ccncc2)nc2ccccc12)N1CCN(c2ccc(N3CCOCC3)nn2)CC1,–,1.26 µM (active)
Cc1ccc(C)c(-c2cc(C(=O)Nc3sc(C)c(C)c3C(N)=O)c3ccccc3n2)c1,–,0.794 µM (active)
Clc1cc2c(c(CSC3=NCN(CC4CC4)CN3)c1)OCOC2,9.58% [at 11.4 µM] (inactive),–
Cc1ccc(-n2c(-c3ccc(Br)cc3)c[n+]3c2CCc2ccc4cccnc4c2-3)cc1,-9.21% (inactive),–
CCOC(=O)c1c(NC(=S)NC(=O)c2cnn(CC)c2)sc2c1CCC(C)C2 (configuration not stated),–,5.01 µM (active)
O=C(O)CC1(CC(=O)O)Nc2ccccc2SC1=O,-2.99% [at 11.4 µM] (inactive),–
O=C(N/N=C/c1ccc(Cl)cc1Cl)Nc1ccccc1,-15.9% (inactive),–
COc1cccc(/C=c2/s/c(=C(\C#N)C(=O)N3CCOCC3)n(-c3ccccc3)c2=O)c1,-17.4% (inactive),–
N/C(=N\O)c1cn([C@@H]2O[C@@H](CO)[C@H](O)[C@@H]2O)c2ncnc(NO)c12,-5.39% [at 11.4 µM] (inactive),–
COc1ccc(CCNC(=O)c2nnn(CC(=O)Nc3ccccc3C)c2N)cc1OC,–,15.8 µM (active)
CC(C)CN1CC[C@@]2(CCCN(C(=O)c3cc(C(F)(F)F)cc(C(F)(F)F)c3)C2)C1,-7.51% (inactive),–
Fc1ccc(Nc2ncncc2-c2ccoc2)cc1,-24.6% [at 2.29 µM] (inactive),–
CCOC(=O)c1[nH]c2ccc(Cl)cc2c1-c1ccccc1,-19.7% (inactive),–
O=C(O)c1ccc(C(=O)c2ccccc2C(=O)O)cc1C(=O)O,-6.86% [at 11.4 µM] (inactive),–
CC(C)NCCOCCSc1ccc(Cl)cc1,-5.95% (inactive),–
COC(=O)[C@H](CCSC)NC(=O)C/C=C\[C@@H](C)[C@@H](CO)OC,-1.66% [at 11.4 µM] (inactive),–
COc1cc(NC(=O)Cc2c(C(=O)O)[nH]c3ccccc23)cc(OC)c1OC,–,12.6 µM (active)
NC(=O)/C(=N\OC(=O)c1ccco1)c1nc(-c2ccc(Br)cc2)cs1,58.2% (inactive),–
Fc1ccc(CSc2ncnc3sc4c(c23)CCCC4)cc1,–,11.2 µM (active)
Cc1ccccc1-c1cncnc1N(C)Cc1ccco1,-10.8% [at 2.29 µM] (inactive),–
CN(C)c1ncc2nc(-c3ccc(Cl)cc3)c(=O)n(Cc3cccs3)c2n1,-13.6% (inactive),–

# Source: PubChem BioAssay AID1851 (National Center for Advancing Translational Sciences (NCATS), 2009)
